The list is not random: actives were taken first. Their share in the collection is about 19%.
Cycloheximide cs: counter-screen hit for Shiga toxin inhibitors, cycloheximide | cell reporter, cycloheximide protein synthesis inhibition counterscreen | max response, % | 300,000 compounds, 12% hits | AID 2314; in the data active means max response mostly above about 13%, no sharp cut-off; inactive means mostly below about 14%; further: read at 38.3 µM for the half of the compounds with a filed dose; 0% is about no effect
Pf growth 96h: P. falciparum growth inhibition at 96 hours; 320,000 compounds, 6.9% hits; AID 504834; Potency, µM (highest dose often 28.7 µM), for inactives: at the top dose activity change, negative = inhibition, usual class: inhibitors; P. falciparum luciferase reporter growth, 96 h; further: potency means the concentration at half of the fitted maximal effect; on the % scale 0 is the no-effect control and ±100 the full control effect
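Plates of compound plus infected erythrocytes (2% hematocrit, 0.05% parasitemia final) incubate 96 hours, 37 C, 5% CO2. Detection reagent added; reduced luminescence from the parasites' luciferase reporter flags inhibition.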
Pf growth 48h: P. falciparum growth inhibition at 48 hours (one generation). P. falciparum luciferase growth in erythrocytes, 48 h. Potency, µM (top dose mostly 28.7 µM), for the others: at the top dose activity change, negative = inhibition, usual class: inhibitors. 310,000 compounds, 5.9% hits. AID 504832; further: potency means the concentration at half of the fitted maximal effect; on the % scale 0 is the no-effect control and ±100 the full control effect
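First compound was added to culture medium, then infected red cells at 0.1% parasitemia and 2% hematocrit (final). After incubation at 37 C under 5% CO2, luciferase detection reagent was dispensed and light output recorded.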
Shiga toxin inh: inhibitors of Shiga toxin in Vero cells | Vero cells, Shiga toxin protein synthesis inhibition reporter | inhibition, % at 38.7 µM | 290,000 compounds, 9.2% hits | AID 2315; in the data active means inhibition mostly above about 28%, no sharp cut-off; inactive means mostly below about 43%; further: 0% is about no effect
AMA1 RON2 block: inhibitors of Plasmodium falciparum AMA1-RON2 interaction; AID 720542; 360,000 compounds, 0.2% hits; Potency, µM (doses to about 58.2 µM), for the others: top-dose activity change, negative = inhibition, hits mostly inhibitors; AlphaScreen AMA1-biotinylated RON2 peptide binding;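 further: potency means the concentration at half of the fitted maximal effect; 0% = vehicle wells and -100% = peptide control; nearly all actives have a fitted effect of over 45% in size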
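AMA1 (3D7) with his tag at 25 nM final met compounds first, then biotinylated RON2 peptide at 25 nM; detection used donor plus acceptor beads, 10 µg/mL apiece, read by AlphaScreen after 30 min at room temperature.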
SARS PLpro yeast: SARS-CoV PLP inhibition in yeast. S. cerevisiae expressing SARS-CoV PLpro, growth rescue. 330,000 compounds, 0.19% hits. AID 485353. Potency, µM (doses to about 32.9 µM), inactives show at the top dose activity, positive = growth rescue, usual class: activators; calls by dose curve; further: potency means the concentration at half of the fitted maximal effect; 0% is about no effect; nearly all actives have a fitted effect of over 55% in size
* marks the source's active call; other numbers are inactive results; [ ] = another dose, or the depositor's remark. Unless noted, the call rests on the fitted dose curve; in most records, active means well fitted curve in the direction sought with a large enough effect; inconclusive means small, poorly fitted or top-dose-only effect, or another doubt; inactive means no such curve, though single readings can be large; an effect the other way counts as inactive or inconclusive.

CC1CCCCN1CC(=O)Nc1sc2c(c1C#N)CCC2 (stereo not drawn) was read as Cycloheximide cs -3, Pf growth 96h 2%, Pf growth 48h -9%, Shiga toxin inh 12, AMA1 RON2 block 53% and SARS PLpro yeast -2%.
COCC1CCN(Cc2cn(Cc3ccccc3)nc2-c2cc3ccccc3o2)CC1 was read as Cycloheximide cs -3, Pf growth 96h 31%, Pf growth 48h inconclusive, Shiga toxin inh 14, AMA1 RON2 block 0% and SARS PLpro yeast 0%.
Screening CCOC(=O)c1cnn(-c2nc(-c3ccccc3)cs2)c1C(F)(F)F returned Cycloheximide cs 2, Pf growth 96h 77%, Pf growth 48h 35%, Shiga toxin inh 28, AMA1 RON2 block 69% and SARS PLpro yeast -5%.
For COc1ccc(C2=Nc3ccccc3N(C(=O)c3ccc(C(F)(F)F)cc3)C2C(=O)Nc2ccc3c(c2)OCCO3)cc1 (stereo not drawn) the results were AMA1 RON2 block -5%.
`CCn1ncc(N(C)N)c(Cl)c1=O` gave Cycloheximide cs 3, Pf growth 96h 19%[5.75 µM], Pf growth 48h -1%, Shiga toxin inh 27, AMA1 RON2 block -1% and SARS PLpro yeast -1%.
For CSc1ccc(/C=N/N2CCN(Cc3ccccc3)CC2)cc1 the results were Cycloheximide cs 30*, Pf growth 96h 4%, Pf growth 48h 20%, Shiga toxin inh 49*, AMA1 RON2 block inconclusive and SARS PLpro yeast 1%.
For COc1cc(C(=O)Nc2ccc3c(c2)N(C(=O)CN2CCN(C)CC2)c2ccccc2CC3)cc(OC)c1OC the results were Cycloheximide cs 2, Pf growth 96h inconclusive, Pf growth 48h 13µM*, Shiga toxin inh -2, AMA1 RON2 block -20% and SARS PLpro yeast -1%.
`CCO[C@H]1OC(C(=O)N2CCN(Cc3ccc4c(c3)OCO4)CC2)=C[C@@H](C(C)(C)C)[C@@H]1CCCO` gave Cycloheximide cs -2, Pf growth 96h inconclusive, Pf growth 48h 6.6µM*, Shiga toxin inh -12, AMA1 RON2 block 29% and SARS PLpro yeast -2%.
`Cc1cccc(C)c1NC(=O)C(c1ccccc1)N1CCN(C/C=C/c2ccccc2)CC1` (stereo not drawn) gave AMA1 RON2 block -3%.
For Fc1ccc(-c2csc(N3CCOCC3)n2)cc1 the results were Cycloheximide cs 39*, Pf growth 96h 72%, Pf growth 48h 68%, Shiga toxin inh 51*, AMA1 RON2 block -11% and SARS PLpro yeast -1%.
Screening Cn1c(O)c(/C=N/Nc2ccccc2)c(=O)n(C)c1=O returned Cycloheximide cs 6, Pf growth 96h 11%, Pf growth 48h -14%, Shiga toxin inh 26, AMA1 RON2 block 2% and SARS PLpro yeast 0%.
For O=C(NCc1ccccn1)C1CCN(S(=O)(=O)N2CCC3(CC2)OCCO3)CC1 the results were Cycloheximide cs -3, Pf growth 96h 10µM*, Pf growth 48h -6%, Shiga toxin inh -3, AMA1 RON2 block 53% and SARS PLpro yeast -4%.
COCCNC(=O)CNC(=S)N(Cc1ccccc1)Cc1cccnc1 was read as Cycloheximide cs -3, Pf growth 96h 12µM*, Pf growth 48h 7%, Shiga toxin inh -9, AMA1 RON2 block 3% and SARS PLpro yeast -13%.
For C[C@H](CO)N1C[C@H](C)[C@@H](CN(C)Cc2ccncc2)Oc2ccc(NC(=O)Cn3cnnn3)cc2C1=O the results were AMA1 RON2 block 7% and SARS PLpro yeast -10%.
For Cc1ccc(OCc2ccc(C(=O)NN)o2)cc1C the results were Cycloheximide cs 26*, Pf growth 96h 40%, Pf growth 48h -5%, Shiga toxin inh 31, AMA1 RON2 block 38% and SARS PLpro yeast 0%.
For COc1ccc(CCn2c(C)c(C(C)=O)c(C(C)=O)c2C)cc1OC the results were Cycloheximide cs 7, Pf growth 96h inconclusive, Pf growth 48h 9%, Shiga toxin inh -9, AMA1 RON2 block -22% and SARS PLpro yeast 2%.
Screening COc1ccc2oc(=O)c(C(=O)NCC3CCCO3)cc2c1 (stereo not drawn) returned Cycloheximide cs 29*, Pf growth 96h -8%, Shiga toxin inh 45, AMA1 RON2 block -11% and SARS PLpro yeast 9%.
For CC1Cc2ccccc2N1C(=O)CSC1=NCCS1 (stereo not drawn) the results were Cycloheximide cs 11, Pf growth 96h inconclusive, Pf growth 48h inconclusive, Shiga toxin inh 46, AMA1 RON2 block 19% and SARS PLpro yeast 0%.
Cc1ccc(C)c(N(C(=O)c2csnn2)C(C(=O)NC2CCCCC2)c2cccnc2)c1 (stereo not drawn) was read as Cycloheximide cs 5, Pf growth 96h 0%, Pf growth 48h 0%, Shiga toxin inh -14, AMA1 RON2 block -5% and SARS PLpro yeast 14%.
COC(=O)c1cc(NC(=O)c2ccccc2)c(=O)oc1C was read as Cycloheximide cs 13, Pf growth 96h 44%, Pf growth 48h 0%, Shiga toxin inh 22, AMA1 RON2 block -3% and SARS PLpro yeast -8%.
`Cc1cc(C)c(C(=O)NC2CCCc3c2cnn3-c2ccc(C)c(C)c2)c(=O)[nH]1` (stereo not drawn) gave Cycloheximide cs 27*, Pf growth 96h 23%, Pf growth 48h 1%, Shiga toxin inh 25, AMA1 RON2 block 0% and SARS PLpro yeast 1%.
CC(=O)c1ccc(N2CCC(C)CC2)c(F)c1 was read as Cycloheximide cs 29*, Pf growth 96h 70%, Pf growth 48h 23%, Shiga toxin inh 41, AMA1 RON2 block 10% and SARS PLpro yeast -3%.
Screening Cc1ccc(-n2c(C)cc(/C=C3/C(=O)NC(=O)N(Cc4ccco4)C3=O)c2C)cc1 returned Cycloheximide cs -1, Pf growth 96h inconclusive, Pf growth 48h -21%, Shiga toxin inh -6, AMA1 RON2 block -8% and SARS PLpro yeast -2%.
For CC(=O)NC(CCCN1C(=O)c2ccccc2C1=O)c1nnn(C)n1 (stereo not drawn) the results were Cycloheximide cs -7, Pf growth 96h -23%, Pf growth 48h 14%, Shiga toxin inh -7, AMA1 RON2 block 9% and SARS PLpro yeast 18%.
Screening COc1ccccc1N1CCN(/N=C/C=C/c2ccccc2[N+](=O)[O-])CC1 returned Cycloheximide cs 13, Pf growth 96h 2%, Pf growth 48h -1%, Shiga toxin inh 67*, AMA1 RON2 block 5.6µM* and SARS PLpro yeast 0%.
COc1ccc2nccc(/C=C/c3ccnc4ccc(OC)cc34)c2c1 was read as Cycloheximide cs 4, Pf growth 96h 3.7µM*, Pf growth 48h 3.3µM*, Shiga toxin inh 7, AMA1 RON2 block -19% and SARS PLpro yeast 0%.
Cc1ccc(CN2CCC(CNC(=O)c3ccc(NC(=O)C4=CSCCO4)cc3)CC2)cc1 was read as Cycloheximide cs 10, Pf growth 96h inconclusive, Pf growth 48h inconclusive, Shiga toxin inh 22, AMA1 RON2 block -4% and SARS PLpro yeast -3%.
Screening COc1ccc(/C=C(\C#N)C(=O)OCC(=O)Nc2ccc(C(C)(C)C)cc2)cc1 returned Cycloheximide cs 11*, Pf growth 96h 25%, Pf growth 48h 23%, Shiga toxin inh 21, AMA1 RON2 block -2% and SARS PLpro yeast -1%.

Screens as filed in PubChem.
